Assay results reported in PubChem BioAssay (Tox21).
Records with an inconclusive call do not appear. Activity calls are given as the source filed them. The call rests on the fitted dose curve; in most records, active means well fitted curve in the direction sought with a large enough effect in the repeat runs; inconclusive means weak or mixed curves; inactive means no such curve, though single readings can be large; an effect the other way counts as inactive or inconclusive.

Assay: qHTS RealTime-Glo MT Cell Viability Assay in HepG2 cells - 8 hour (AID 1224873); further: nearly all actives have a fitted effect of over 55% in size
Details: RealTime-Glo luminescence; series mostly up to 76.8 µM; viability change, negative = cytotoxic: at the top concentration
Outline: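 HepG2 cells (600/well) mixed with RealTime-Glo MT reagent, settled 5 h at 37 C/5% CO2 before compound addition. Nonlytic NanoLuc luminescence from viable-cell prosubstrate reduction read repeatedly during 40 h treatment at 37 C.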
On the % scale 0 is the no-effect control and ±100 the full control effect.

Structure (SMILES) | viability change, negative = cytotoxic
COC(=O)c1ccc(OC)cc1 | 2.3% (inactive)
Cc1ccsc1C(=CCCN1CCC[C@@H](C(=O)O)C1)c1sccc1C | 1.91% [at 35.3 µM] (inactive)
CC1=NN(c2cc(Cl)c(S(=O)(=O)O)cc2Cl)C(=O)C1N=Nc1ccc(S(=O)(=O)O)cc1 (stereo unspecified) | -6.41% (inactive)
Cc1onc(-c2ccccc2)c1C(=O)Cl | -1.04% [at 35.3 µM] (inactive)
CCCCCOc1ccc(C2SC(=O)NC2=O)cc1OCC (stereo unspecified) | -3.29% [at 35.3 µM] (inactive)
C=CCCC=C | -6.87% (inactive)
CCCCCCCCOC(=O)CCCCCCCCC(=O)OCCCCCCCC | -2.5% (inactive)
CC1=CC(=O)CC(C)(C)C1=O | 0.708% (inactive)
CN1CCN(c2c(F)cc3c(=O)c(C(=O)O)cn4c3c2SCC4)CC1 | 5.37% [at 35.3 µM] (inactive)
CCC(=O)O[C@]1(C(=O)SCF)[C@H](C)C[C@H]2[C@@H]3C[C@H](F)C4=CC(=O)C=C[C@]4(C)[C@@]3(F)[C@@H](O)C[C@@]21C | 1.4% [at 35.3 µM] (inactive)
NS(=O)(=O)c1cc(-c2nn[nH]n2)c(NCc2cccs2)cc1Cl | 1.3% [at 35.3 µM] (inactive)
CCN1CC(CCN2CCOCC2)C(c2ccccc2)(c2ccccc2)C1=O (stereo unspecified) | 1.7% [at 35.3 µM] (inactive)

Assay: qHTS RealTime-Glo MT Cell Viability Assay in HEK293 cells - 40 hour (AID 1224874); further: nearly all actives have a fitted effect of over 50% in size; further: potency means the concentration at half of the fitted maximal effect
Details: RealTime-Glo luminescence; max response: hits give low values
Outline: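 HEK293 + NanoLuc + prosubstrate, 600 cells/well; 5 h, 37 C/5% CO2; compound 23 nL in DMSO by pintool; 37 C; luminescence read at 0, 8, 16, 24, 32 and 40 h time points.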

Structure (SMILES) | max response | Potency
CCCCCCCCc1ccc(S(=O)(=O)O)cc1 | -16.1% (inactive) | 
CC1=C(CC(=O)O)c2cc(F)ccc2/C1=C\c1ccc(S(C)(=O)=O)cc1 | 8.4% (inactive) | 
CC(C)NCC(O)COc1ccc(CCOCC2CC2)cc1 (stereo unspecified) | -6.16% (inactive) | 
C1CCOC1 | 0.369% (inactive) | 
C=O | -2.52% (inactive) | 
COc1nc(C)nc(NC(=O)NS(=O)(=O)c2ccccc2OCCCl)n1 | 6.36% (inactive) | 
O=C(O)[C@@H]1CSCN1 | 2.01% (inactive) | 
O=C(O)[C@@H](O)[C@H](O)[C@H](O)[C@@H](O)C(=O)O | 0.215% (inactive) | 
CN1CCN(C2=Nc3ccccc3Oc3ccc(Cl)cc32)CC1 | -25.8% (inactive) | 
CC(C)O | -1.12% (inactive) | 
CCC1(C)NC(=O)NC1=O (stereo unspecified) | -2.11% (inactive) | 
CC/C=C\CCOC(=O)C(C)C | -2.11% (inactive) | 
CCCCCCCOC(=O)CCC | 4.56% (inactive) | 
CCCCCCC | -15.1% (inactive) | 
OCCN1CCN(CCO)CC1 | 1.21% (inactive) | 
O=C1CCCc2ccccc21 | 23.3% (inactive) | 
O=C1C=CC(=O)O1 | 12.6% (inactive) | 
O=C(O)c1ccccc1Nc1cc(Cl)ccc1C(=O)O | 2.59% (inactive) | 
CCc1cc2cc(OC)c(OC)cc2c(Cc2ccccc2)n1 |  | 16.9 µM (active)
CN1CCC[C@@H]1Cc1c[nH]c2ccc(CCS(=O)(=O)c3ccccc3)cc12 | 3.35% (inactive) | 

Structure (SMILES) | max response | Potency
Cc1cc2nc(N)sc2cc1C | -0.484% (inactive) | 
CCCNC(C)C(=O)Nc1c(C)csc1C(=O)OC (stereo unspecified) | -5.59% (inactive) | 
Cc1cc(NS(=O)(=O)c2ccc(N)cc2)nc(C)n1 | -0.863% (inactive) | 
CCCCCCCCCCCCCCCCOP(=O)([O-])OCC[N+](C)(C)C | -6.12% (inactive) | 
NC1=NCC2c3ccccc3Cc3ccccc3N12 (stereo unspecified) | -13.1% (inactive) | 
Cc1ccc(C)c(N)c1 | 4.84% (inactive) | 
O=C1N(c2ccccc2)c2ccccc2C1(Cc1ccncc1)Cc1ccncc1 | 5.52% (inactive) | 
COC(=O)c1ccc(OC)cc1 | 0.622% (inactive) | 
Cc1ccsc1C(=CCCN1CCC[C@@H](C(=O)O)C1)c1sccc1C | 2.02% (inactive) | 
CC1=NN(c2cc(Cl)c(S(=O)(=O)O)cc2Cl)C(=O)C1N=Nc1ccc(S(=O)(=O)O)cc1 (stereo unspecified) | 4.23% (inactive) | 
Cc1onc(-c2ccccc2)c1C(=O)Cl | 5.64% (inactive) | 
CCCCCOc1ccc(C2SC(=O)NC2=O)cc1OCC (stereo unspecified) | -9.78% (inactive) | 
C=CCCC=C | 4.67% (inactive) | 
CCCCCCCCOC(=O)CCCCCCCCC(=O)OCCCCCCCC | 6.02% (inactive) | 
CC1=CC(=O)CC(C)(C)C1=O | -4.9% (inactive) | 
CN1CCN(c2c(F)cc3c(=O)c(C(=O)O)cn4c3c2SCC4)CC1 | 6.23% (inactive) | 
CCC(=O)O[C@]1(C(=O)SCF)[C@H](C)C[C@H]2[C@@H]3C[C@H](F)C4=CC(=O)C=C[C@]4(C)[C@@]3(F)[C@@H](O)C[C@@]21C | 2.57% (inactive) | 
NS(=O)(=O)c1cc(-c2nn[nH]n2)c(NCc2cccs2)cc1Cl | -3.29% (inactive) | 
CCN1CC(CCN2CCOCC2)C(c2ccccc2)(c2ccccc2)C1=O (stereo unspecified) | 20.2% (inactive) | 
